Test results as given in PubChem BioAssay (NCATS).
Results filed as inconclusive are left out. Entries that show only a call come without a potency. A number with no mark means an inactive call. Calls of active or inactive are those of the source. The call rests on the fitted dose curve; in most records, active means well fitted curve in the direction sought with a large enough effect; inconclusive means small, poorly fitted or top-dose-only effect, or another doubt; inactive means no such curve, though single readings can be large; an effect the other way counts as inactive or inconclusive.

How the values were obtained:
[1] = biological target: Rap guanine nucleotide exchange factor 3 (Homo sapiens) (UniProt O95398); experiment: Confirmatory qHTS for antagonist of cAMP-regulated guanine nucleotide exchange factor 3 (EPAC1) (AID 1645880); further: nearly all actives have a fitted effect of over 55% in size; further: potency means the concentration at half of the fitted maximal effect
Summary of the method: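 Released BODIPY-GDP fluoresces less than Rap1-bound BODIPY-GDP; the signal is followed at 480/540 nm at 5-min intervals over 30 min, after 5 min at room temperature. Reactions contain 100 nM EPAC1, 250 nM RAP1B-BODIPY-GDP and 50 uM GDP; results are normalized to ATA and DMSO.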

[2] = biological target: Rap guanine nucleotide exchange factor 3 (Homo sapiens) (UniProt O95398); experiment: Confirmatory qHTS for agonist of cAMP-regulated guanine nucleotide exchange factor 3 (EPAC1) (AID 1645881);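 further: EPAC1 catalysed release of BODIPY-GDP from Rap1B seen as fluorescence loss; nearly all actives have a fitted effect of over 75% in size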
[3] = biological target: Rap guanine nucleotide exchange factor 4 (Homo sapiens) (UniProt Q8WZA2); experiment: Confirmatory qHTS for agonist of cAMP-regulated guanine nucleotide exchange factor 4 (EPAC2) (AID 1645884);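 further: nucleotide exchange releases bodipy-GDP from Rap1 and this lowers its fluorescence; nearly all actives have a fitted effect of over 65% in size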
[4] = biological target: Rap guanine nucleotide exchange factor 4 (Homo sapiens) (UniProt Q8WZA2); experiment: Confirmatory qHTS for antagonist of cAMP-regulated guanine nucleotide exchange factor 4 (EPAC2) (AID 1645885); further: nearly all actives have a fitted effect of over 25% in size; further: potency means the concentration at half of the fitted maximal effect
[5] = biological target: Rap guanine nucleotide exchange factor 3 (Homo sapiens) (UniProt O95398); experiment: Counterscreen qHTS for antagonist of cAMP-regulated guanine nucleotide exchange factor 3 (EPAC1) (AID 1645888)
Summary of the method: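 Measured: fluorescence of BODIPY-GDP bound to Rap1B, which falls as exchange proceeds. Conditions include 50 uM competing GDP, 5 and 30 min reads, and a later cAMP challenge for antagonist detection.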

Chain of Rap guanine nucleotide exchange factor 4 (Homo sapiens) (Q8WZA2 whole entry, looked up): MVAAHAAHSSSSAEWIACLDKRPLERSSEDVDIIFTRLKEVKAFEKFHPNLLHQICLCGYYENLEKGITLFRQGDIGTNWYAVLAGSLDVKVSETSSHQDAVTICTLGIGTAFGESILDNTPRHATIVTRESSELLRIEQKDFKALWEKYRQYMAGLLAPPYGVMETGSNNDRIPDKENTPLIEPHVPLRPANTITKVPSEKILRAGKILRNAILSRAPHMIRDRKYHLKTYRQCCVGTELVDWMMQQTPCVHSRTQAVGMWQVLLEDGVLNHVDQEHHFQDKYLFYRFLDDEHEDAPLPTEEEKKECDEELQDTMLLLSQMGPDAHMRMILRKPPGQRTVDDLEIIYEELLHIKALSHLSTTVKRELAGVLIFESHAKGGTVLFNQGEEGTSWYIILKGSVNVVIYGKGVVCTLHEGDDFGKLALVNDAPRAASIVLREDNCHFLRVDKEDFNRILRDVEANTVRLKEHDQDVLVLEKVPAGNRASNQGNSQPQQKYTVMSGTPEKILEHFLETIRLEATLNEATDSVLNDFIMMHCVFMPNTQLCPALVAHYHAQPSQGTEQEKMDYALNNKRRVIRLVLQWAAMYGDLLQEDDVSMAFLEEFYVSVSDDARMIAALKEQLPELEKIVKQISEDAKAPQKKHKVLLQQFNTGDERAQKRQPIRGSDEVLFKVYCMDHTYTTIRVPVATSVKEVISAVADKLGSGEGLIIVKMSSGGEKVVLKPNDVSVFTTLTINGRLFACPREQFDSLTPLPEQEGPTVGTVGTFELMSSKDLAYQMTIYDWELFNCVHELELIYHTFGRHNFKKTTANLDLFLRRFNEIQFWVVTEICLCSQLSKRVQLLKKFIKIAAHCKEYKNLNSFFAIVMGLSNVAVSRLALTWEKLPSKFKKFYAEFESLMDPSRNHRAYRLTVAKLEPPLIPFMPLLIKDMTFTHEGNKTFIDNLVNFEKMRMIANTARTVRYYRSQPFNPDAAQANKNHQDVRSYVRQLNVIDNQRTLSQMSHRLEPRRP
Chain of Rap guanine nucleotide exchange factor 3 (Homo sapiens) (O95398 whole entry, looked up): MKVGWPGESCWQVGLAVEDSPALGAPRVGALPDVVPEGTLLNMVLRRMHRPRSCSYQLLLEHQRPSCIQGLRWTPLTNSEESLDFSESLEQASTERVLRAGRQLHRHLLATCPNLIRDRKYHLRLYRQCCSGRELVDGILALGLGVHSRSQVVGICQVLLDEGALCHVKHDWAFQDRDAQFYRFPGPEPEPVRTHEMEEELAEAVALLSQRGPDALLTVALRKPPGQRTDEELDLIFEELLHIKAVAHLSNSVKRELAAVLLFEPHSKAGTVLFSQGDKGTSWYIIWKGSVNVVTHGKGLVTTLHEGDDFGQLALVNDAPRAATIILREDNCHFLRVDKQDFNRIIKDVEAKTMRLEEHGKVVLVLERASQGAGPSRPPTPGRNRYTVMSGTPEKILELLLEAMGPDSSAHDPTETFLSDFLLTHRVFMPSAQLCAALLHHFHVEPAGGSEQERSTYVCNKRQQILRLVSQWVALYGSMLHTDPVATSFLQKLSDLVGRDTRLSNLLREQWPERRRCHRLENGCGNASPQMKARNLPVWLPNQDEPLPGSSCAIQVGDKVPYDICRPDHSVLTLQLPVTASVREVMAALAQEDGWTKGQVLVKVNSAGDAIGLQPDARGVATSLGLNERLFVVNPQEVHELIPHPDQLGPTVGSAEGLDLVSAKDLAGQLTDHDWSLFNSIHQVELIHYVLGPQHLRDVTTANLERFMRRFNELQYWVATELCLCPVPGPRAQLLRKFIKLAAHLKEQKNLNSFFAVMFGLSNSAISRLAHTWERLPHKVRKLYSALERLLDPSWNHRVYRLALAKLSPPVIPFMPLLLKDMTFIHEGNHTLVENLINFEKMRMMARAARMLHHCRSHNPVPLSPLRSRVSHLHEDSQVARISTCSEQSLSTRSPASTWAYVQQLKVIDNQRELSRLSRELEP

With `COc1ccc(C(=O)c2c(-c3ccc(OC)cc3)oc3ccccc23)cc1` the Potency [1] was “inactive”, the Potency [2] was “inactive” and the Potency [3] was “inactive”. The Potency [4] was 15.1 µM (active) and the Potency [5] was “inactive”.
In the case of `N#C/C(=C/c1ccc(O)c(O)c1)c1nc2ccccc2[nH]1`, the Potency [1] is reported as 6.01 µM (active), the Potency [2] is reported as “inactive” and the Potency [3] is reported as “inactive”. The Potency [4] was “inactive” and the Potency [5] was “inactive”.
`CCOC(=O)N1CCN(C(=O)CSc2nnc(Cc3ccccc3)o2)CC1` was tested, and the Potency [1] was “inactive”, the Potency [2] was “inactive” and the Potency [3] was “inactive”. The Potency [4] was “inactive” and the Potency [5] was “inactive”.
For `Oc1ccc(NCc2ccccc2OCc2ccc(Cl)cc2)cc1`, the Potency [1] was 75.7 µM (active), the Potency [2] was “inactive” and the Potency [3] was “inactive”. For the same compound, the Potency [4] was “inactive” and the Potency [5] was “inactive”.
`CN(C)C(CNS(=O)(=O)c1ccc(Cl)cc1)c1cccnc1` (stereo not given) was tested, and the Potency [1] was “inactive”, the Potency [2] was “inactive” and the Potency [3] was “inactive”. The Potency [4] was “inactive” and the Potency [5] was “inactive”.
`Cc1cc(C)c(-c2c(N)cc(Br)cc2Br)c(N)c1` was tested, and the Potency [1] was “inactive”, the Potency [2] was “inactive” and the Potency [3] was “inactive”. For the same compound, the Potency [4] was “inactive” and the Potency [5] was “inactive”.
`CCN(CC(=O)Nc1c(F)cccc1F)C(=O)CCc1nc2sc3c(c2c(=O)[nH]1)CCCC3` was tested, and the Potency [1] was 75.7 µM (active), the Potency [2] was “inactive” and the Potency [3] was “inactive”. The Potency [4] was “inactive” and the Potency [5] was “inactive”.
`Cc1ccc(CN2C(=O)CSC2c2ccccc2F)cc1` (stereo not given) was tested, and the Potency [1] was “inactive”, the Potency [2] was “inactive” and the Potency [3] was “inactive”. For the same compound, the Potency [4] was 33.8 µM (active) and the Potency [5] was “inactive”.
`COc1ccc2c(c1)c1nnc(SCC(=O)NC3CC3)nc1n2C` was tested, and the Potency [1] was “inactive”, the Potency [2] was “inactive” and the Potency [3] was “inactive”. The Potency [4] was 84.9 µM (active) and the Potency [5] was “inactive”.
`CNc1nc(-c2ccc(OC)cc2)c(-c2ccc(OC)cc2)s1` was tested, and the Potency [1] was “inactive”, the Potency [2] was “inactive” and the Potency [3] was “inactive”. The Potency [4] was 23.9 µM (active) and the Potency [5] was “inactive”.
For `CC(=O)N1CCc2nc3sc(C(=O)Nc4ccc(Cl)cc4F)c(N)c3c(C(F)(F)F)c2C1`, the Potency [1] was “inactive”, the Potency [2] was “inactive” and the Potency [3] was “inactive”. For the same compound, the outcome [4] was “inactive [at 12.7 µM]” and the Potency [5] was “inactive”.
`CC1(C(=O)NS(=O)(=O)c2cccs2)CCN1C(=O)C1(c2ccc(Cl)cc2)CCC1` (stereo not given) was tested, and the Potency [1] was 15.8 µM (active), the Potency [2] was “inactive” and the activation [3] was 1.54% [at 17.1 µM, percent relative to cAMP agonist control]. The Potency [4] was “inactive” and the activity change, negative = inhibition [5] was -14.6% [at 30.8 µM].
`CCSc1nnc(NC(=O)C2CCN(S(=O)(=O)c3ccccc3C(F)(F)F)CC2)s1` was tested, and the Potency [1] was “inactive”, the Potency [2] was “inactive” and the Potency [3] was “inactive”. For the same compound, the Potency [4] was “inactive” and the Potency [5] was “inactive”.
With `CSC1=NC2(CCN(C(=O)NC3CCCCC3)CC2)N=C1c1ccc(C)cc1` the Potency [1] was “inactive”, the Potency [2] was “inactive” and the Potency [3] was “inactive”. For the same compound, the Potency [4] was “inactive” and the Potency [5] was “inactive”.
For `CN(c1ccc(C(=O)NCc2ccc3c(c2)OCO3)cc1)S(=O)(=O)c1ccccc1`, the Potency [1] was “inactive”, the Potency [2] was “inactive” and the Potency [3] was “inactive”. The Potency [4] was “inactive” and the Potency [5] was “inactive”.
With `COc1cccc(Cn2c(=O)cc(C)c3c(C)nn(C)c32)c1` the Potency [1] was “inactive”, the Potency [2] was “inactive” and the Potency [3] was “inactive”. For the same compound, the Potency [4] was “inactive” and the Potency [5] was “inactive”.
For `COc1ccc(/C=N/NC(=O)c2cccnc2)cc1CN1CCCc2ccccc21`, the Potency [1] was “inactive”, the Potency [2] was “inactive” and the Potency [3] was “inactive”. For the same compound, the Potency [4] was “inactive” and the Potency [5] was “inactive”.
With `Cc1ccccc1NC1=C/C(=N\S(=O)(=O)c2ccc(C(=O)O)cc2)c2ccccc2C1=O` the Potency [1] was 14.1 µM (active), the Potency [2] was “inactive” and the activation [3] was 1.42% [at 17.1 µM, percent relative to cAMP agonist control]. The Potency [4] was “inactive” and the activity change, negative = inhibition [5] was -15% [at 30.8 µM].
